# From PubChem BioAssay (EPA / NIEHS)
# The source made the active and inactive calls. The calls were made as follows: active = hit-call score of the fitted dose curve at least 0.9, where 1 is the maximum; inactive = score below 0.9.
# Tests used:
# [1] = ATG_ISRE_CIS: Attagene CIS-FACTORIAL HepG2 Assay for human Interferon Regulatory Factor 1 (IRF1) binding to an Interferon-Stimulated Response Element (ISRE) (AID 2282948); details: HepG2 ISRE cis-reporter (Attagene), mRNA transcription readout; actives raise or lower the signal
# In short: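 Transfected HepG2 (multiple reporter transcription units, cis elements) dosed 24 h. RNA → oligo(dT) RT → PCR → 6-FAM primer extension → HpaI → CE. DMSO = negative control/baseline.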
# [2] = ATG_M_32_CIS: Attagene CIS-FACTORIAL HepG2 Assay for M32 Transcription Factor (Internal Marker) (AID 2282949); details: HepG2 Attagene cis-factorial M32 reporter, mRNA; actives raise or lower the signal;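 also: background control marker of the multiplexed CIS panel rather than a real target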
# In short: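 Fluorescent capillary electrophoresis peaks of HpaI-digested, FAM-labelled RT-PCR reporter products give the signal. Source: transiently transfected human liver HepG2 cells, 24 h after chemical dosing; bidirectional fitting against DMSO.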
# [3] = molecular target: Hypoxia-inducible factor 1-alpha (Homo sapiens) (UniProt Q16665); experiment: ATG_HIF1a_CIS: Attagene CIS-FACTORIAL HepG2 Assay for human Hypoxia Inducible Factor 1 (HIF1A) (AID 2282951); details: HepG2 Attagene cis-factorial HIF1a reporter transcription; actives raise or lower the signal
# Sequence of Hypoxia-inducible factor 1-alpha (Homo sapiens) (Q16665 whole entry, looked up): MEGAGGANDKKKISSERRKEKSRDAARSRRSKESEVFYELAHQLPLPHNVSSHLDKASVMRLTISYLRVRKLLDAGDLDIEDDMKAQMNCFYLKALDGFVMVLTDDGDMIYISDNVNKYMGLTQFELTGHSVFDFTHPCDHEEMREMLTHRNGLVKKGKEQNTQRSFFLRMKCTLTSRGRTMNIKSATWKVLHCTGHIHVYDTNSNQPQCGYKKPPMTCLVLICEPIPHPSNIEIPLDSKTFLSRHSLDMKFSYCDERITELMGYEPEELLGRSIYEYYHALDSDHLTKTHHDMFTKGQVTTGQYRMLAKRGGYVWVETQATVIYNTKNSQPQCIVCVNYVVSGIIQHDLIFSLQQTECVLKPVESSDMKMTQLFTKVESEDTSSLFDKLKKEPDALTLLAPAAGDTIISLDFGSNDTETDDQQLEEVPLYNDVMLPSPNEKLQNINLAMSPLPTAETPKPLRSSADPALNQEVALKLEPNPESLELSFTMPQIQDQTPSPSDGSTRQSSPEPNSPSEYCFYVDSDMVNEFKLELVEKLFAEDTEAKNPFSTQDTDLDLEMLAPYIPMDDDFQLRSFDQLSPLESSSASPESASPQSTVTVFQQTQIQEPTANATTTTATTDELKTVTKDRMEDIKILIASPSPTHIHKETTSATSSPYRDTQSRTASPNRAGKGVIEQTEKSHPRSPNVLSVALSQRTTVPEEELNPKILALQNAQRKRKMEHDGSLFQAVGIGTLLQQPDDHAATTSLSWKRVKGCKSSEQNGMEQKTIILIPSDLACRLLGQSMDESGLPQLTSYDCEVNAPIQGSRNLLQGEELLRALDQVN
# In short: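 Measures endogenous transcription-factor activity through cis-regulated reporter mRNA in HepG2. Cells dosed 24 h; transcripts quantified by RT-PCR with 6-FAM-labelled products separated by capillary electrophoresis; DMSO serves as negative control.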
# [4] = molecular target: Hepatocyte nuclear factor 6 (Homo sapiens) (UniProt Q9UBC0); experiment: ATG_HNF6_CIS: Attagene CIS-FACTORIAL HepG2 Assay for human Hepatocyte Nuclear Factor 6 (HNF6) (AID 2282952); details: HepG2 Attagene cis-factorial HNF6 reporter transcription; actives raise or lower the signal
# Sequence of Hepatocyte nuclear factor 6 (Homo sapiens) (Q9UBC0 whole entry, looked up): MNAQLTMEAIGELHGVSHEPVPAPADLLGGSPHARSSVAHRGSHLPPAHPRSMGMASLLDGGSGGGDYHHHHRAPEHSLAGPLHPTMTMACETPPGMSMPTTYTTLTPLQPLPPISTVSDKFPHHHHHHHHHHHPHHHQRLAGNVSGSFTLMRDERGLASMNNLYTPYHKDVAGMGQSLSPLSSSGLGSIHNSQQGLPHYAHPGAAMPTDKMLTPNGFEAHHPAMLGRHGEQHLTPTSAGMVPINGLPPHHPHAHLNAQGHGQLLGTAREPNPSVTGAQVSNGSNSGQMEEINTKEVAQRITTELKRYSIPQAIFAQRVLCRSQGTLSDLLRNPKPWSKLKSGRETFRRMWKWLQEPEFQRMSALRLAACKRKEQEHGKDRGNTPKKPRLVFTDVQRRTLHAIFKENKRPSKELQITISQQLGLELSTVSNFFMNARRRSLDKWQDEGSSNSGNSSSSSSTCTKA
# In short: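 HepG2 cells transiently transfected with cis-element-driven multiple reporter transcription units, dosed 24 h; reporter mRNA quantified by RT-PCR, FAM primer extension, HpaI digestion and capillary electrophoresis; bidirectional fit versus DMSO baseline.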
# [5] = molecular target: Heat shock factor protein 1 (Homo sapiens) (UniProt Q00613); experiment: ATG_HSE_CIS: Attagene CIS-FACTORIAL HepG2 Assay for human Heat Shock Transcription Factor 1 (HSE) (AID 2282953); details: HepG2 HSE cis-reporter, Attagene RNA transcription; actives raise or lower the signal
# Sequence of Heat shock factor protein 1 (Homo sapiens) (Q00613 whole entry, looked up): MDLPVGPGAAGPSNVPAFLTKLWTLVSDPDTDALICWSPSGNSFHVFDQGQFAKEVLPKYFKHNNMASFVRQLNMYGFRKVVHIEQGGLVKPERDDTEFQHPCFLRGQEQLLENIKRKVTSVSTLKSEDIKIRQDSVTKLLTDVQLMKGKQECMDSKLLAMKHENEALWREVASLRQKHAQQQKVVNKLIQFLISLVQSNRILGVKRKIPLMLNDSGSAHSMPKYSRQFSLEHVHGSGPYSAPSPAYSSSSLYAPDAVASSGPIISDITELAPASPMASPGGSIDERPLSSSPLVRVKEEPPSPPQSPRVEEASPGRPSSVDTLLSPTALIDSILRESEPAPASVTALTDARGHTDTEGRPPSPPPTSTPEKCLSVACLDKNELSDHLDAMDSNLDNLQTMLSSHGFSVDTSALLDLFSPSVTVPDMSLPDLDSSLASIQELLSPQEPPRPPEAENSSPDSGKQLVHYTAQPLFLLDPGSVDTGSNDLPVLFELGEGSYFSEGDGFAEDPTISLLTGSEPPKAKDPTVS
# In short: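 Reporter mRNA induction in HepG2 is measured 24 h after dosing, using transiently transfected multiplexed cis-regulated reporter units. Signal comes from capillary electrophoresis of labelled RT-PCR products, with DMSO as negative control.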
# [6] = ATG_MRE_CIS: Attagene CIS-FACTORIAL HepG2 Assay for human Metal Responsive Element (MRE) (AID 2282954); details: HepG2 MRE cis-reporter transcription, Attagene multiplex; actives raise or lower the signal
# In short: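 HepG2 cells transiently transfected with cis-element-driven reporter units; mRNA measured 24 h after dosing. Reporter transcripts quantified by RT-PCR, FAM labelling, HpaI digestion and capillary electrophoresis; bidirectional fit versus DMSO.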
# [7] = ATG_PBREM_CIS: Attagene CIS-FACTORIAL HepG2 Assay for human Phenobarbital-responsive Enhancer Module (PBREM) (AID 2282955); details: HepG2 PBREM cis-reporter, Attagene multiplexed transcription; actives raise or lower the signal
# In short: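 Fluorescence of labelled reporter cDNA fragments, resolved by capillary electrophoresis, gives mRNA induction in transfected HepG2 cells treated for 24 h; DMSO serves as negative control and baseline.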
# [8] = molecular target: Paired box protein Pax-6 (Homo sapiens) (UniProt P26367); experiment: ATG_Pax6_CIS: Attagene CIS-FACTORIAL HepG2 Assay for human Paired Box 6 (PAX6) (AID 2282956); details: HepG2 CIS-FACTORIAL PAX6 reporter transcription, RNA readout; actives raise or lower the signal
# Sequence of Paired box protein Pax-6 (Homo sapiens) (P26367 whole entry, looked up): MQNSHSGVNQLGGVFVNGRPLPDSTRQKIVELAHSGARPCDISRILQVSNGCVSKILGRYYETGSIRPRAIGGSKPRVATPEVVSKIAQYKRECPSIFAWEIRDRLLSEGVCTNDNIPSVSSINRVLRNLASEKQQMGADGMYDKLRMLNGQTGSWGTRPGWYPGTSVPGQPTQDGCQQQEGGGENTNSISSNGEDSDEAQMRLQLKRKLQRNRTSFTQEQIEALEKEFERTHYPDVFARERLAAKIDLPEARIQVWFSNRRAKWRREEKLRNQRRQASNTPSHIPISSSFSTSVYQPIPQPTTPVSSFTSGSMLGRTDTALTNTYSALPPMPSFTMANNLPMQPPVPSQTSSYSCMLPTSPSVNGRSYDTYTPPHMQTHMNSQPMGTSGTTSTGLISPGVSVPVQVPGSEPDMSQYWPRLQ
# In short: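 Transient MRTU transfection of HepG2 → compound exposure 24 h → TriZol RNA, oligo(dT) RT → PCR, 6-FAM primer extension, HpaI cut → capillary electrophoresis; activity fitted both directions against DMSO.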
# [9] = ATG_PXRE_CIS: Attagene CIS-FACTORIAL HepG2 Assay for human Pregnane X Receptor Element (PXRE) (AID 2282957); details: HepG2 Attagene CIS-FACTORIAL PXRE reporter, mRNA; actives raise or lower the signal
# In short: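 HepG2 cells transiently transfected with cis-regulated multiple reporter transcription units; endogenous factor activity measured as reporter mRNA 24 h after dosing. RT-PCR, fluorescent primer extension, HpaI digestion, capillary electrophoresis; bidirectional fit versus DMSO baseline.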
# [10] = ATG_M_06_CIS: Attagene CIS-FACTORIAL HepG2 Assay for M06 Transcription Factor (Internal Marker) (AID 2282950); details: HepG2 Attagene CIS-FACTORIAL M06 internal marker reporter; actives raise or lower the signal
# In short: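 Measured 24 h post-dosing in transiently transfected HepG2 cells, this internal-marker endpoint reports reporter mRNA via RT-PCR with fluorescent primer extension and capillary electrophoresis. DMSO served as negative control and baseline for bidirectional fitting.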
smiles,measurement,setting,value
C=CC(=O)OCC(COC(=O)C=C)(COC(=O)C=C)COC(=O)C=C,AC50,[1],5.34 µM (active)
same,outcome,[2],inactive
same,outcome,[3],inactive
same,outcome,[4],inactive
same,AC50,[5],56.5 µM (active)
same,AC50,[6],8.5 µM (active)
same,outcome,[7],inactive
same,AC50,[8],8.18 µM (active)
same,outcome,[9],inactive
CC(C)(C)c1ccc(CCOc2ncnc3ccccc23)cc1,outcome,[1],inactive
same,outcome,[2],inactive
same,outcome,[3],inactive
same,outcome,[4],inactive
same,outcome,[5],inactive
same,outcome,[7],inactive
same,outcome,[8],inactive
same,AC50,[9],34.7 µM (active)
CCOP(=S)(OCC)SCS(=O)(=O)C(C)(C)C,outcome,[1],inactive
same,outcome,[2],inactive
same,outcome,[3],inactive
same,outcome,[4],inactive
same,outcome,[5],inactive
same,outcome,[7],inactive
same,AC50,[9],4.12 µM (active)
N#CCCC(Br)(C#N)CBr (stereo not drawn),AC50,[1],60.8 µM (active)
same,outcome,[2],inactive
same,outcome,[3],inactive
same,AC50,[4],33.4 µM (active)
same,AC50,[5],62.9 µM (active)
same,AC50,[6],49.5 µM (active)
same,outcome,[7],inactive
same,AC50,[8],46.3 µM (active)
N#Cc1cccnc1,outcome,[1],inactive
same,outcome,[2],inactive
same,outcome,[3],inactive
same,outcome,[4],inactive
same,outcome,[5],inactive
same,outcome,[6],inactive
same,outcome,[7],inactive
same,outcome,[8],inactive
same,outcome,[9],inactive
Nc1c(Oc2ccccc2)cc(O)c2c1C(=O)c1ccccc1C2=O,outcome,[1],inactive
same,outcome,[2],inactive
same,outcome,[4],inactive
same,outcome,[5],inactive
same,outcome,[6],inactive
same,outcome,[7],inactive
same,AC50,[9],4.42 µM (active)
CCOP(=O)(OCC)SCCSCC,outcome,[1],inactive
same,outcome,[2],inactive
same,outcome,[3],inactive
same,outcome,[4],inactive
same,outcome,[5],inactive
same,outcome,[6],inactive
same,AC50,[9],57.2 µM (active)
O=NN1CCCCCC1,outcome,[1],inactive
same,outcome,[2],inactive
same,outcome,[3],inactive
same,outcome,[4],inactive
same,outcome,[5],inactive
same,outcome,[6],inactive
same,outcome,[8],inactive
same,AC50,[9],53 µM (active)
CCN(CCO)CCO,outcome,[1],inactive
same,outcome,[2],inactive
same,outcome,[3],inactive
same,outcome,[4],inactive
same,outcome,[5],inactive
same,outcome,[6],inactive
same,outcome,[7],inactive
same,outcome,[8],inactive
same,AC50,[9],27.2 µM (active)
CCCCCCCCCCCCBr,outcome,[1],inactive
same,outcome,[2],inactive
same,outcome,[3],inactive
same,outcome,[4],inactive
same,outcome,[6],inactive
same,outcome,[7],inactive
same,outcome,[9],inactive
c1ccc2sc(SNC3CCCCC3)nc2c1,outcome,[1],inactive
same,outcome,[2],inactive
same,AC50,[3],100 µM (active)
same,outcome,[4],inactive
same,outcome,[7],inactive
same,AC50,[9],27 µM (active)
CC(C)O.CC(C)O.OCCN(CCO)CCO.OCCN(CCO)CCO.[Ti],outcome,[1],inactive
same,outcome,[2],inactive
same,outcome,[3],inactive
same,outcome,[4],inactive
same,outcome,[6],inactive
same,outcome,[7],inactive
same,outcome,[8],inactive
same,outcome,[9],inactive
Cc1cccc(OP(=O)(Oc2cccc(C)c2)Oc2cccc(C)c2)c1,outcome,[1],inactive
same,outcome,[2],inactive
same,outcome,[3],inactive
same,outcome,[4],inactive
same,outcome,[5],inactive
same,outcome,[6],inactive
same,outcome,[7],inactive
same,outcome,[8],inactive
Oc1c(Cl)cc(Cl)cc1Cl,outcome,[1],inactive
same,outcome,[2],inactive
same,outcome,[10],inactive
same,outcome,[5],inactive
same,outcome,[6],inactive
same,outcome,[7],inactive
same,outcome,[8],inactive
